Compound activity (PubChem BioAssay)
TrxR1 substrate: is turned over as a substrate by rat TrxR1. purified TrxR1 substrate turnover, NADPH consumption readout. Potency, µM (titrated, usually from 114 µM). 390,000 tested, 0.01% active; note: nearly all actives have a fitted effect of over 50% in size
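Rat TrxR1, dispensed at 90 nM, was prereduced with 400 uM NADPH (final) for 5 min at ~22 deg C, then incubated with compound 15 min before 400 uM selenite. A first-read NADPH fluorescence drop versus no-compound background flagged substrates.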
FBPA coupling cs: counter-screen for Giardia aldolase inhibitors: coupling enzyme system; coupling enzyme system counterscreen, AmpLite Red fluorescence; 290,000 tested, 0.67% active; AID 2472; activity change, negative = inhibition, % at 58.2 µM, hits read low; in the data active = activity change below about -30%
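Activity here indicates interference with the coupling reaction, not aldolase inhibition. Compounds at 57.5 uM final met coupling enzymes for 10 min at RT; substrate and AmpLite Red detection followed, with a 525/598 nm fluorescence read after 20 min.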
rTrxR1 inhibitor: rat TrxR1 inhibition; Potency, µM (doses to about 114 µM), hits mostly inhibitors; O89049; 390,000 tested, 1% active; recombinant rTrxR1, NADPH fluorescence consumption, selenite substrate; AID 588453; note: nearly all actives have a fitted effect of over 65% in size
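Rat TrxR1 (90 nM in the dispensed reagent) was pre-reduced with 400 uM NADPH for 5 min at room temperature, then incubated with compound for 15 min. After 400 uM selenite was added, NADPH fluorescence (Ex 340/Em 450 nm) was followed for 8 min.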
Eya2 inh: inhibitors of human Eya2 phosphatase activity | O00167 | recombinant Eya2, OMFP fluorescence dephosphorylation (OMFP is methylfluorescein phosphate) | Potency, µM (series often up to 76.9 µM), actives largely listed as inhibitors | 330,000 tested, 0.006% active | AID 488837
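Eya2 (0.2 uM) preincubated 10 min at ambient with compound, then OMFP substrate added at 50 uM; 10 min reaction in 50 mM HEPES pH 7.5, 50 mM NaCl, 5 uM MgCl2, 0.05% BSA, 1 mM DTT. Fluorescence read at Ex 485/Em 525 nm.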
mIDH1 inhibitor: blocks human mutant IDH1 R132H enzyme; O75874; IDH1-R132H enzyme, NADPH consumption, diaphorase/resazurin fluorescence; Potency, µM (series often up to 76.6 µM), hits mostly inhibitors; 390,000 tested, 0.093% active; note: nearly all actives have a fitted effect of over 65% in size
Target sequence (O75874 whole entry R132H, stated change not applied): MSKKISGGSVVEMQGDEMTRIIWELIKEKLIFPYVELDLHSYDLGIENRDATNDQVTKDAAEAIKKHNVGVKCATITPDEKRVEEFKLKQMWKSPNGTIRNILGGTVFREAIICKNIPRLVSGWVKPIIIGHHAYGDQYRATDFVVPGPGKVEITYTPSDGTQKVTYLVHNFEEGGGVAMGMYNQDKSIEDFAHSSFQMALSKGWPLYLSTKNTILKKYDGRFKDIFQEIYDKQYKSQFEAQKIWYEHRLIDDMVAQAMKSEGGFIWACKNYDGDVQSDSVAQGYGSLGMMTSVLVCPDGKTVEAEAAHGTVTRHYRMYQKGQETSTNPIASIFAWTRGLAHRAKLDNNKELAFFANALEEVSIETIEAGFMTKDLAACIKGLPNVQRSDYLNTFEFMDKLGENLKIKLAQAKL
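IDH1-R132H (0.5 ug/mL) preincubated 30 min with compound, then NADPH (0.016 mM) and alpha-KG (2 mM) added; 80 min at RT, pH 7.5. Remaining NADPH coupled via diaphorase/resazurin to fluorescence (540/590 nm); concentration-response curves normalized to no-enzyme control.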
Large screens that a line does not name were inactive; ! = not confirmed by another sample. Shown are actives, neighbours in structure and some others; about 1.5% of the full set was active somewhere. Unless noted, calls come from the whole dose curve; as a rule, active = well fitted curve in the direction sought with a large enough effect; inconclusive = small, poorly fitted or top-dose-only effect, or another doubt; inactive = no such curve, though single readings can be large; an effect the other way counts as inactive or inconclusive.

O=C(O)c1cc(O)c2c(c1)[C@H]([C@H]1c3cc(C(=O)O)cc(O)c3C(=O)c3c(O[C@@H]4O[C@H](CO)[C@@H](O)[C@H](O)[C@H]4O)cccc31)c1cccc(OC3O[C@H](CO)[C@@H](O)[C@H](O)[C@H]3O)c1C2=O (some centres undefined)	rTrxR1 inhibitor 79µM (no result: FBPA coupling cs)
COc1ccc(NC=O)c(C(=O)CCNC(C)=O)c1	none (no result: TrxR1 substrate, rTrxR1 inhibitor, Eya2 inh, mIDH1 inhibitor)
COc1ccc(CC(=O)NO)cc1OC	none (no result: FBPA coupling cs, Eya2 inh, mIDH1 inhibitor)
Nc1ccc(N(CCO)CCO)cc1	FBPA coupling cs -38
CC(OC(=O)c1cccs1)C(=O)NCc1ccco1 (centres undefined)	none
CNc1c(Br)cc(/C=C2\C=Cc3ccccc32)cc1Br	none (no result: FBPA coupling cs, Eya2 inh, mIDH1 inhibitor)
Cc1onc(-c2ccccc2)c1C(=O)N(Cc1ccco1)Cc1cccs1	FBPA coupling cs -35
COC(=O)c1cccc(Cn2c(Cl)c(/C=N/Nc3ccccc3C)sc2=O)c1	rTrxR1 inhibitor 22µM
CC(C)C(=O)Nc1ccc(/C=C2\C=Cc3ccccc32)cc1	none (no result: FBPA coupling cs, Eya2 inh, mIDH1 inhibitor)
CC(=O)c1ccc2cccc3c2c1N=CN3C	FBPA coupling cs -43
COc1ccc(O)c(/C=N/NC(=S)Nc2cccc(S(=O)(=O)N(C)C)c2)c1	none
O=C(NCc1ccco1)C(c1ccccc1)N(CC1CCCO1)C(=O)Cn1nnc2ccccc21 (centres undefined)	none
COc1ccc(NC(=O)c2nc(S(=O)(=O)Cc3ccc(C)cc3)ncc2Cl)cc1	rTrxR1 inhibitor 2.5µM (no result: FBPA coupling cs, Eya2 inh, mIDH1 inhibitor)
CC(/C=C/c1ccco1)=N\NC(=O)CNc1cccc(C)c1	none
O=S(=O)(Nc1ccccc1N1CCCCC1)c1ccc(Cl)s1	none
CCOC(=O)/C=C/CCC/C=C/C(=O)c1ccccc1	none (no result: TrxR1 substrate, rTrxR1 inhibitor, Eya2 inh, mIDH1 inhibitor)
O=C(c1ccco1)[C@@H]1[C@@H]2C(=O)N(c3ccc(F)cc3)C(=O)[C@@H]2C2c3ccccc3C=CN21 (some centres undefined)	FBPA coupling cs -40 (no result: TrxR1 substrate, rTrxR1 inhibitor, mIDH1 inhibitor)
CCOc1ccccc1/C=N/NC(=O)c1c(C)nc2ccc(Br)cn12	FBPA coupling cs -45
O=C(CNC(=O)c1ccco1)OCC(=O)c1ccc2c(c1)CCCC2	rTrxR1 inhibitor 79µM
NCCCS(=O)(=O)O	rTrxR1 inhibitor 11µM!
Cc1ccc(Sc2cc(NCCCO)c([N+](=O)[O-])c3nonc23)cc1	rTrxR1 inhibitor 12.6µM
CN(C)C(=O)COc1ccccc1C(=O)OCC(=O)Nc1ccc(Oc2ccc(Br)cc2)cc1	none (no result: FBPA coupling cs, Eya2 inh, mIDH1 inhibitor)
O=S(=O)(Nc1cc(O)cc2cccnc12)c1ccc(Br)s1	FBPA coupling cs -68 (no result: TrxR1 substrate, rTrxR1 inhibitor, Eya2 inh, mIDH1 inhibitor)
Clc1ccc2nc[nH]c2c1	rTrxR1 inhibitor inconclusive (no result: FBPA coupling cs, Eya2 inh, mIDH1 inhibitor)
COc1ccccc1C(OC(=O)c1cccs1)C(=O)NCc1ccco1 (centres undefined)	rTrxR1 inhibitor 16µM
CN1C2CC(OC(=O)C(CO)c3ccccc3)C[C@@H]1[C@H]1OC21 (some centres undefined)	none (no result: TrxR1 substrate, rTrxR1 inhibitor, Eya2 inh, mIDH1 inhibitor)
O=C(O)c1cccc(Cn2c(Cl)c(/C=N/NC(=O)c3cccc(O)c3)sc2=O)c1	none
CCOC(=O)c1c(SCCN2CCCC2)n(-c2ccccc2)c(=S)n(-c2ccccc2)c1=O	rTrxR1 inhibitor 32µM (no result: FBPA coupling cs, Eya2 inh)
COc1cc(OC)c(/C=C/c2cc3c4ccccc4ccc3[n+](C)c2)c(OC)c1	none (no result: FBPA coupling cs, Eya2 inh, mIDH1 inhibitor)
Cc1ccc(-c2cc(C(=O)O)c3ccccc3n2)s1	rTrxR1 inhibitor 79µM
COC(=O)N/N=C(C)\C=C\c1ccco1	rTrxR1 inhibitor 39.8µM
CCN(CC)c1ccc(N)cc1	none (no result: FBPA coupling cs)
O=C(N/N=C/c1ccc(N2CCCCC2)o1)c1ccccc1[N+](=O)[O-]	rTrxR1 inhibitor 10µM
CC(=O)OCCNc1cc(SC(C)C)c2nonc2c1[N+](=O)[O-]	none
CN(C)c1cccc2cccc(N(C)C)c12	FBPA coupling cs -35
COc1ccc2c(c1)O[C@H](c1ccc3c(c1)OCO3)[C@@H](OC(=O)NS(=O)(=O)c1ccc(C)cc1)C2=O	none (no result: TrxR1 substrate, rTrxR1 inhibitor, Eya2 inh, mIDH1 inhibitor)
